This note sets out measurements from PubChem BioAssay.

Activity calls are given as the source filed them. Unless noted, no rule for the calls is given here.

The subject of assay [1] is Wnt5a (protein binding on small-molecule microarray). Briefly: Wnt5a binders on small-molecule microarray, primary screen, biophysical, 635/667 nm fluorescence (AID 1142).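 Also: fluorescence read at 667 nm with signal to noise per printed feature.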 The conditions noted are these: 635 nm fluorescence, higher = more signal.
Assay [2] can be described thus: cell viability in Huh7 cells, primary screen, cytotoxicity control for HCV replication inhibitor project, CellTiter-Glo luminescence, basal, 48 h (AID 1143).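 Also: Huh7 hepatoma cells carrying a hepatitis C replication reporter with no stimulus; test concentration not given here.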 Particulars: Huh7 HCV replicon, higher = more signal, called active from +8 up or from −8 down. Background: ATP-based viability assays read luminescence as a measure of living cells.
A short description of assay [3]: P. aeruginosa biofilm formation inhibitors, primary screen, PAO1 strain, BacTiter-Glo luminescence, LB-PBS (AID 1144). The conditions noted are these: 12 h, higher = more signal.
The nature of assay [4]: CREB reporter modulators without forskolin, primary screen, cell-based, PC12, CRE-LacZ reporter, unstimulated (AID 1145). The conditions noted are these: no forskolin, luminescence, 4.5 h, higher = more signal, called active from +8 up or from −8 down.
Assay [5] is described as follows: CREB reporter modulators under forskolin, primary screen, cell-based, PC12, CRE-LacZ reporter, forskolin-stimulated (AID 1146).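 Also: PC12 cells with 6xCRE LacZ reporter stimulated by forskolin 10 µM; beta-galactosidase reporter signal reflecting CREB driven transcription.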 The conditions noted are these: luminescence, 4.5 h, higher = more signal, called active from +8 up or from −8 down.
Assay [6] concerns the target Streptavidin (Streptomyces avidinii) (UniProt P22629). The assay is described as follows: streptavidin binders on small-molecule microarray, primary screen, artefact control for SMM compound annotation, biophysical, 635/667 nm fluorescence (AID 1147).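 Also: signal reflects streptavidin binding to arrayed compounds as a control protein.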 The conditions noted are these: streptavidin binding, higher = more signal.
Assay [7] in a line: small-molecule binders of probe aInhba, primary screen, biochemical, small-molecule microarray, 635/667 nm fluorescence (AID 1148).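 Also: score merges 667nm spot fluorescence with signal-to-noise for antibody binding to printed compounds.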 The conditions noted are these: higher = more signal.
Assay [8] has as its target Torsin-1A (Homo sapiens) (UniProt O14656). The assay is described as follows: torsin A binders from cell lysate, primary screen, small-molecule microarray, wild-type, 635/667 nm (AID 1149). Particulars: COS7 hTOR1A-WT lysate, 635 nm fluorescence, higher = more signal.
The target is the same in assay [9]. Briefly: small-molecule binders of mutant TOR1A in lysate, primary screen, cell lysate, small-molecule microarray, COS7 lysate, 635/667 nm fluorescence (AID 1150).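 Also: score pools 667 nm emission and signal to noise measuring lysate protein binding.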 Particulars: COS7 hTOR1A mutant lysate, 635 nm fluorescence, higher = more signal.
Assay [10] concerns Sonic hedgehog protein (Shh). Briefly: small-molecule binders of Shh protein, primary screen, biochemical, small-molecule microarray, 635/667 nm fluorescence (AID 1151).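 Also: Shh protein binding to compounds spotted on small-molecule microarray slides; score combines spot fluorescence intensity with signal-to-noise across triplicate slides.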 Particulars: small-molecule microarray binding, 635 nm fluorescence; higher = more signal.
Assay [11] is described as follows: E. coli DRC41 culture turbidity changes, primary screen, E. coli filamentation inducer project, strain DRC41, OD650, 48 h (AID 1152).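 Also: E. coli MC1000 strain DRC41 lacking acrAB efflux pump and sulA.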 Particulars: E. coli DRC41 (acrAB sulA), higher = more signal, called active from +8 up or from −8 down.
A short description of assay [12]: small-molecule binders of probe aLefty1, primary screen, biochemical, small-molecule microarray, 635/667 nm fluorescence (AID 1153).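 Also: score merges spot fluorescence with signal-to-noise ratio from the scanned slide images.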 Particulars: higher = more signal.
The nature of assay [13]: PSAC antagonists in infected red cells, primary screen, cell-based, P. falciparum Indochina, OD700, 1 h (AID 1154). The conditions noted are these: P. falciparum Indochina infected RBC osmotic lysis, higher = more signal, called active from +8 up or from −8 down.
Assay [14] can be described thus: PSAC antagonists in infected red cells, primary screen, cell-based, P. falciparum Indochina, OD700, 2 h (AID 1155).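 Also: lysis reports solute entry through the parasite surface anion channel PSAC; channel blockers reduce lysis of infected cells.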 The conditions noted are these: P. falciparum Indochina infected erythrocytes, osmotic lysis OD700; higher = more signal, called active from +8 up or from −8 down.
A short description of assay [15]: osmotic lysis modulators in infected erythrocytes, primary screen, PSAC antagonist project, cell-based, P. falciparum Indochina, OD700, 3 h (AID 1156). The conditions noted are these: higher = more signal, called active from +8 up or from −8 down.
A short description of assay [16]: PSAC antagonists in infected red cells, primary screen, cell-based, P. falciparum Indochina, OD700, 18 h (AID 1157). Particulars: P. falciparum Indochina infected erythrocytes, osmotic lysis OD700, 18 h; higher = more signal, called active from +8 up or from −8 down.
The nature of assay [17]: modulators of S6 phosphorylation in cells, primary screen, cell-based, A549, cytoblot, luminescence, serum-stimulated (AID 1158).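 Also: serum-stimulated A549 lung adenocarcinoma cells; signal is phosphorylated S6 detected by cytoblot immunostaining with HRP secondary.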 The conditions noted are these: A549 phospho-S6 cytoblot, 5 h, higher = more signal.
The target of assay [18] is NADPH oxidase 2 (Homo sapiens) (UniProt P04839). Briefly: NOX2-dependent H2O2 signal modulators, primary screen, NOX inhibitor project, cell-based, HEK293-NOX2, PMA-stimulated, Amplex Red fluorescence (AID 1159). Also: test concentration not given here. Particulars: 45 min, higher = more signal, called active from +8 up or from −8 down.
Sequence of NADPH oxidase 2 (Homo sapiens) (P04839 whole entry, looked up): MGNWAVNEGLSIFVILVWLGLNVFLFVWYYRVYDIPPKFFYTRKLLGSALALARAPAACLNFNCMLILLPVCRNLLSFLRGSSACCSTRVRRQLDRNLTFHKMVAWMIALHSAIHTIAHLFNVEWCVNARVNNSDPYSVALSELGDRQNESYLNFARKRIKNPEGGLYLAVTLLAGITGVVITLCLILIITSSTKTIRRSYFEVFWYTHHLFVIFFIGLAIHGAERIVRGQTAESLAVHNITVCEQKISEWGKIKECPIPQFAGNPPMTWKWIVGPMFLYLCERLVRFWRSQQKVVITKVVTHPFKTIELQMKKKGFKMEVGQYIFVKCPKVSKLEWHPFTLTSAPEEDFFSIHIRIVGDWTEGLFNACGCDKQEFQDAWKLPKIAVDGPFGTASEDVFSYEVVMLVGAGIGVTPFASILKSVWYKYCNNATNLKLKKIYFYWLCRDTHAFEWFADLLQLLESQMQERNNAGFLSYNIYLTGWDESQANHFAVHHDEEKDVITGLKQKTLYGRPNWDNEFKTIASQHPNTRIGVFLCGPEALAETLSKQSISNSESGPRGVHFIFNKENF
Assay [19] concerns the target NADPH oxidase 4 (Homo sapiens) (UniProt Q9NPH5). The assay is described as follows: NOX4-dependent H2O2 signal modulators, primary screen, NOX inhibitor project, cell-based, HEK293-NOX4, tetracycline-induced, Amplex Red fluorescence (AID 1160). Particulars: 45 min, higher = more signal, called active from +8 up or from −8 down.
Assay [20] deals with NADPH oxidase 5 (Homo sapiens) (UniProt Q96PH1). Briefly: NOX5-dependent H2O2 signal modulators, primary screen, NOX inhibitor project, cell-based, HEK293-NOX5, Amplex Red fluorescence (AID 1161). Particulars: HEK293-NOX5, ionomycin, 45 min, higher = more signal.
Sequence of NADPH oxidase 5 (Homo sapiens) (Q96PH1 whole entry, looked up): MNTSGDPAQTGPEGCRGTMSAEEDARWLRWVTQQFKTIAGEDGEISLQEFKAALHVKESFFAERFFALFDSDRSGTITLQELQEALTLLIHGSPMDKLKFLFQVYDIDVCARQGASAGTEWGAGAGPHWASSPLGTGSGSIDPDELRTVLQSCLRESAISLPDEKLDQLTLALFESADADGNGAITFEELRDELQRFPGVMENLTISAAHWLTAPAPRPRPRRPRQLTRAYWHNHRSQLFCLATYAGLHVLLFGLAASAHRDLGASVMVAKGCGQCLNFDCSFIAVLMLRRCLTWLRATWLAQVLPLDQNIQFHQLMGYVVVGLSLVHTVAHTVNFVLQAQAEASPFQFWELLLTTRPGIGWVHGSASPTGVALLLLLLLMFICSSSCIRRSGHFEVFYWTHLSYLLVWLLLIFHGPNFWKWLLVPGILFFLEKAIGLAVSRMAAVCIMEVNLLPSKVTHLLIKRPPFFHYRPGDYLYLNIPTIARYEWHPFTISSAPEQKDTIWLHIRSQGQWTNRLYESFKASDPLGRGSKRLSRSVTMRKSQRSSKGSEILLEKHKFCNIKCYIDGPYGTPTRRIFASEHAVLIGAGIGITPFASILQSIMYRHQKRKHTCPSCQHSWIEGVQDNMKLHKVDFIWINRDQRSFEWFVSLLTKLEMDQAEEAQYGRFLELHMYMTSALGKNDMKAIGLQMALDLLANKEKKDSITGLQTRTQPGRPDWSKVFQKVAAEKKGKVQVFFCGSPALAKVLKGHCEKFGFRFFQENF

Sequence of Torsin-1A (Homo sapiens) (O14656 whole entry, looked up): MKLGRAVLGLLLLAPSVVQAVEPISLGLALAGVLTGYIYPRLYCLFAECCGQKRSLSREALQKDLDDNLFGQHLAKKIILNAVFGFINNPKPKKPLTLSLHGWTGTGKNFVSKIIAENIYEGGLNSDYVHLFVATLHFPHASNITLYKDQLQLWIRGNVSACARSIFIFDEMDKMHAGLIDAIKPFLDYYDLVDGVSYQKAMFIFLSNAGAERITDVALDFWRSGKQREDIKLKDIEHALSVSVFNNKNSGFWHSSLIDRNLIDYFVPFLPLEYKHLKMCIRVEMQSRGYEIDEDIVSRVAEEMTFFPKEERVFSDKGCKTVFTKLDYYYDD
Sequence of Streptavidin (Streptomyces avidinii) (P22629 whole entry, looked up): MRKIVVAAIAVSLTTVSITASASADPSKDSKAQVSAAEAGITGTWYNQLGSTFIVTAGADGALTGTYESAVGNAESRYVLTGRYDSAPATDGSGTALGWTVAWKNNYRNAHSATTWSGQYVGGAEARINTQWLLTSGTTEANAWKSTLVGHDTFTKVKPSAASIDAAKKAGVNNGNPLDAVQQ
Sequence of NADPH oxidase 4 (Homo sapiens) (Q9NPH5 whole entry, looked up): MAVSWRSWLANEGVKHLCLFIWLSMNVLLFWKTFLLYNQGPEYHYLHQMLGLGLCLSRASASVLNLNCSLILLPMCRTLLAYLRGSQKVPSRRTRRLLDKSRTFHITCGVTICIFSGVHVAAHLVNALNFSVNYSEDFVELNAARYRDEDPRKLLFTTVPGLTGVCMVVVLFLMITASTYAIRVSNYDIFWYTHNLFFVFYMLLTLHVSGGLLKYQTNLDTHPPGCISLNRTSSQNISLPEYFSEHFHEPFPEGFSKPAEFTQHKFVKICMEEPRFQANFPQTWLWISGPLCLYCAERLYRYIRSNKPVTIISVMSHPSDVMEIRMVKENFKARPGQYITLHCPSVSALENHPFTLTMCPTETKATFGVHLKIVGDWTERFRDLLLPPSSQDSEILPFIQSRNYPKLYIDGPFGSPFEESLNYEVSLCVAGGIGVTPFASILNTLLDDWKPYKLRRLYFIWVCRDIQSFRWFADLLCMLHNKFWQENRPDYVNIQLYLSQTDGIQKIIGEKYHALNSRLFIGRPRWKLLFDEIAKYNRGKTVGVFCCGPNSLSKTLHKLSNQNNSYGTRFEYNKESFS

Take `Cn1cccc1C(O)C1C=CC2C(=O)NC(=O)C2N1Nc1ccc(Cl)cc1Cl` (stereo not given): the composite z-score was 0.0792 in assay [1]; 1.37 in assay [6]; 0.374 in assay [7]; 0.887 with Torsin-1A (Homo sapiens) [8]; 1.05 with Torsin-1A (Homo sapiens) [9]; -0.269 in assay [10]. The same molecule gave a composite z-score in [12] of 0.0981. Also, the z-score in assay [2] was -0.316 (inactive); in [3] it was -0.668 (inactive); in assay [4] it was 0.812 (inactive); in assay [5], 2.09 (inactive); in assay [11], -3.18 (inactive); in [13], 2.16 (inactive). The z-score in [14] is 1.35 (inactive); in [15], 0.304 (inactive); in assay [16], 1.07 (inactive); in assay [17] it was -1.42; in assay [18], -0.663 (inactive); in [19] it was -3.85 (inactive). For the same molecule, the z-score in [20] is -2.71.

As to `C=CCN1C(=O)[C@@]2(O[C@@H](CCn3cc([C@H](O)c4ccccc4)nn3)[C@H]([Si](C)(C)c3ccc(OC)cc3)[C@H]2C)c2cc(N3CCC3=O)ccc21`, the composite z-score is -0.162 in [1]; -0.101 in assay [6]; -0.154 in assay [7]; 0.195 with Torsin-1A (Homo sapiens) [8]; 0.183 with Torsin-1A (Homo sapiens) [9]; -0.0053 in [10]. For the same molecule, the composite z-score in assay [12] was -0.189. The z-score was -1.83 (inactive) in assay [2]; -1.01 (inactive) in assay [3]; 17 (active) in assay [4]; -1.02 (inactive) in assay [5]; 0.359 (inactive) in assay [11]; 14.4 (active) in assay [13]. The z-score in assay [14] was 1.98 (inactive); in [15], 0.292 (inactive); in assay [16], 1.01 (inactive); in assay [17], -0.266; in assay [18] it was 0.631 (inactive); in assay [19], -0.498 (inactive). Further, the z-score in [20] stood at 0.0158.

`COc1ccc(C#Cc2ccc3c(c2)[C@]2(C(=O)N3)[C@H](c3ccc(O)cc3)N3[C@H](c4ccccc4)[C@H](c4ccccc4)OC(=O)[C@H]3[C@@H]2C(=O)O)cc1`: the composite z-score in assay [1] turned out to be 0.136; in [6] it was 0.942; in [7] it was 0.11; with Torsin-1A (Homo sapiens) [8], 0.0897; with Torsin-1A (Homo sapiens) [9] it was 0.721; in [10] it was 0.248. In addition, the composite z-score in assay [12] came to 0.948. Also, the z-score in assay [2] was -4.66 (inactive); in assay [3], -1.04 (inactive); in [4], 0.478 (inactive); in assay [5] it was -0.478 (inactive); in [11], 1.09 (inactive); in [13], -1.12 (inactive). For the same molecule, the z-score in [14] is -1.32 (inactive); in assay [15] it was -8.12 (active); in [16] it was -2.53 (inactive); in [17], 2.76; in assay [18] it was 0.397 (inactive); in assay [19] it was -2.46 (inactive). Moreover, in assay [20], the z-score was 0.00974.

With `C=CCC(OC(C)=O)[C@@H]1[C@@H](N(Cc2cccc3ccccc23)C(=O)c2cccc3ccccc23)c2cc(OCCCO)ccc2N1C(=O)c1ccc(-c2ccccc2)cc1` (stereo not given in full), the composite z-score in assay [1] is -0.0964; in assay [6] it was 0.116; in [7], 0.0543; with Torsin-1A (Homo sapiens) [8] it was -0.104; with Torsin-1A (Homo sapiens) [9], 0.292; in assay [10], 0.556. The molecule further registered a composite z-score in [12] of -0.106. In addition, the z-score in [2] was -1.56 (inactive); in assay [3], 1.21 (inactive); in assay [4] it was -0.113 (inactive); in assay [5], 1.24 (inactive); in assay [11], -0.929 (inactive); in assay [13], -0.17 (inactive). The z-score in [14] is 0.526 (inactive); in assay [15], 0.0426 (inactive); in assay [16], 0.361 (inactive); in [17] it was 0.684; in [18], -0.677 (inactive); in assay [19], 0.104 (inactive). Besides, the z-score in assay [20] is -2.47.

On to `COCCCNC(=O)[C@@]1(Cc2ccccc2CN=[N+]=[N-])N=C(c2ccc(OCCCO)cc2)O[C@H]1c1ccccc1`, for which the composite z-score was 0.919 in assay [1]; 0.284 in assay [6]; 0.0872 in [7]; 0.821 in the assay with Torsin-1A (Homo sapiens) [8]; 1.26 with Torsin-1A (Homo sapiens) [9]; -0.715 in assay [10]. For the same molecule, the composite z-score in assay [12] was found to be 0.197. For the same molecule, the z-score in [2] was -4.74 (inactive); in [3] it was -0.688 (inactive); in assay [4] it was 0.391 (inactive); in [5], 0.145 (inactive); in [11], -0.314 (inactive); in assay [13] it was 17.1 (active). Besides, the z-score is 2.76 (inactive) in [14]; 0.697 (inactive) in assay [15]; 1.16 (inactive) in [16]; 0.146 in assay [17]; -1.79 (inactive) in assay [18]; -0.298 (inactive) in [19]. The same molecule gave a z-score in [20] of -1.54.

In the case of `CCOC(=O)C[C@H]1[C@H](OC(=O)c2cc3ccccc3oc2=O)[C@@H](NC(=O)Cc2ccc(OC)cc2)c2cc(OCCCO)ccc2N1C(=O)c1ccc2ccccc2n1`, the composite z-score in assay [1] amounted to 0.34; in assay [6] it was 0.14; in assay [7], 0.0275; with Torsin-1A (Homo sapiens) [8], 0.0518; with Torsin-1A (Homo sapiens) [9], 0.161; in [10] it was 0.479. Moreover, the composite z-score in [12] was -0.0046. The z-score is 0.0642 (inactive) in assay [2]; 0.177 (inactive) in assay [3]; 11.5 (active) in assay [4]; -0.906 (inactive) in assay [5]; 0.96 (inactive) in assay [11]; 9.52 (active) in assay [13]. Also, the z-score in assay [14] is 0.85 (inactive); in assay [15], 0.785 (inactive); in [16], 0.305 (inactive); in [17] it was 0.336; in [18], 1.71 (inactive); in assay [19], 1.34 (inactive). In assay [20], this molecule yielded a z-score of 1.53.

With `C=C(C)c1cc2c(c(CCCCCC)n1)[Si](C(C)C)(C(C)C)OC2`, the composite z-score is -0.712 in assay [1]; -1.01 in assay [6]; -0.159 in assay [7]; -1.74 in the assay with Torsin-1A (Homo sapiens) [8]; -1.05 with Torsin-1A (Homo sapiens) [9]; -0.351 in assay [10]. This molecule came in with a composite z-score in assay [12] of -0.245. In addition, the z-score in assay [2] is -0.342 (inactive); in [3], 0.582 (inactive); in assay [4], 0.367 (inactive); in [5], 0.0246 (inactive); in assay [11], -0.959 (inactive); in [13], 1.18 (inactive). Further, the z-score was 0.7 (inactive) in assay [14]; -0.0223 (inactive) in assay [15]; 0.778 (inactive) in assay [16]; 0.202 in assay [17]; -1.98 (inactive) in [18]; -0.933 (inactive) in assay [19]. The molecule also had a z-score in assay [20] of -2.92.

For `O=C(CS)NCCCCCNC(=O)[C@@H]1C[C@@H]2C(=O)N3CCC[C@H]3C(=O)N2[C@@H]1c1cccc(OCCO)c1`, the composite z-score in [1] was 0.336; in assay [6], 0.281; in assay [7] it was -0.46; in the assay with Torsin-1A (Homo sapiens) [8] it was 1.44; in the assay with Torsin-1A (Homo sapiens) [9], 0.656; in [10], 0.792. In assay [12], this molecule displayed a composite z-score of -0.781. For the same molecule, the z-score in [2] is -0.0341 (inactive); in [3], -0.448 (inactive); in [4], 0.143 (inactive); in assay [5] it was -0.16 (inactive); in assay [11], -1.26 (inactive); in [13], 2.76 (inactive). The z-score is 0.465 (inactive) in assay [14]; -0.87 (inactive) in assay [15]; 0.277 (inactive) in [16]; -0.645 in assay [17]; 1.97 (inactive) in assay [18]; 0.231 (inactive) in [19]. The molecule further came in with a z-score in [20] of -0.232.
